From PubChem BioAssay (EPA / NIEHS)
“And” between values parts separate entries of the source, which are not always exact repeats. Equal values may be shown once. Records with an inconclusive call do not appear. Some structures have more than one record in an assay (separate samples or runs), and their calls can disagree. The source made the active and inactive calls. Rule for the calls, unless noted: active = hit-call score of the fitted dose curve at least 0.9, where 1 is the maximum; inactive = score below 0.9.

Tests used:
[1] = CCTE_Deisenroth_AIME_384WELL_CTox_Active: Cytotoxicity Assessment (CTOX) in CCTE's 384-well Estrogen Receptor Transactivation Assay with AIME metabolic competence (metabolism positive), Deisenroth Lab (AID 2284037; active = hit-call score of the fitted dose curve at least 0.9, where 1 is the maximum;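 note: chemicals first conditioned 2 h by alginate-bound induced rat liver S9 before cells; activity means signal loss indicating cell death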)
In short: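 VM7Luc4E2 breast cells received medium pre-incubated 2 h with chemical over alginate microspheres holding induced male Sprague Dawley rat liver S9; viability read 24 h later by protease-substrate fluorescence. Loss of signal, bidirectional fit, 0.002–200 uM.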

[2] = molecular target: Estrogen receptor (Homo sapiens) (UniProt P03372); assay: CCTE_Deisenroth_AIME_384WELL_LUC_Inactive: CCTE's 384-well Estrogen Receptor Transactivation Assay without AIME metabolic competence (ERTA luciferase; metabolism negative), Deisenroth Lab (AID 2284038; active = hit-call score of the fitted dose curve at least 0.9, where 1 is the maximum;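 note: hits raise estrogen receptor luciferase signal so potencies reflect agonists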)
Sequence of Estrogen receptor (Homo sapiens) (P03372 whole entry, looked up): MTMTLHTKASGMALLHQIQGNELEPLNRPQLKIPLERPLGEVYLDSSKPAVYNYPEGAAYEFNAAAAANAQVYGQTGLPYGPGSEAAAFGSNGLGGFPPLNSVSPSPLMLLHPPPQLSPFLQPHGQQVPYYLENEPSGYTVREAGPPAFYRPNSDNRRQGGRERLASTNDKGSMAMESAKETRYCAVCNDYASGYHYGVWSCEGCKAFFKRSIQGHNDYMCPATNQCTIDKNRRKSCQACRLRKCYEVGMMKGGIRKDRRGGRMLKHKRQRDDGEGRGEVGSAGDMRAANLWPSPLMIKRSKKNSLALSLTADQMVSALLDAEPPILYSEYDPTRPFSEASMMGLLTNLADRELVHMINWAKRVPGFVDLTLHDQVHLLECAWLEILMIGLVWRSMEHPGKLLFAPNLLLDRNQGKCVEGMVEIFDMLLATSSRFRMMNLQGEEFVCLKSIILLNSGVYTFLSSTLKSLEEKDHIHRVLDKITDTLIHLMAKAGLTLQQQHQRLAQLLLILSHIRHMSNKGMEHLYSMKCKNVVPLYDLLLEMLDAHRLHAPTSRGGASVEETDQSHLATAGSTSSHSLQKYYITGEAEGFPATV
In short: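 Metabolism-negative mode: chemicals (10-point, 0.002–200 uM) held 2 h with alginate-water microspheres, then conditioned medium applied to VM7Luc4E2 cells for 24 h. Luciferase induction referenced to 17beta-estradiol.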

[3] = CCTE_Deisenroth_AIME_384WELL_CTox_Inactive: Cytotoxicity Assessment (CTOX) in CCTE's 384-well Estrogen Receptor Transactivation Assay without AIME metabolic competence (metabolism negative), Deisenroth Lab (AID 2284039; active = hit-call score of the fitted dose curve at least 0.9, where 1 is the maximum;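 note: cell viability via live-cell protease substrate cleaved to fluorescent probe; cells exposed 24 h to medium preincubated 2 h with alginate-water beads without S9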)
In short: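 Fluorescence from a live-cell protease substrate, read after 24 h in VM7Luc4E2 cells, indicated viability. Test medium came from a 2 h AIME step without hepatic S9 (alginate-water microspheres); concentrations spanned 0.002 - 200 uM, single technical replicate per run.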

[4] = molecular target: Estrogen receptor (Homo sapiens) (UniProt P03372); assay: CCTE_Deisenroth_AIME_384WELL_LUC_Shift: CCTE's 384-well Estrogen Receptor Transactivation Assay with AIME metabolic competence data shift (ERTA luciferase; difference in metabolism positive and negative), Deisenroth Lab (AID 2284041);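 note: shift is response with S9 minus without S9 so positive means metabolism raised ER signal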
In short: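 Here, parent compounds undergo 2 h phase I metabolism by PB/BNF-induced rat S9 before 24 h transactivation in VM7Luc4E2 cells; the curve models S9-positive minus S9-negative response over a 10-point series.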

[5] = CCTE_Shafer_MEA_dev_firing_rate_mean: CCTE's Neural Network Formation Assay for Mean Firing Rate, Shafer Lab (AID 2284031);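 for AC50: curve fitted for loss of firing so AC50 reflects decreased mean firing rate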
In short: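 Primary rat cortical neurons on 48-well MEA plates, exposed from plating day 0 with dosing renewed on DIV 5 and 9. Mean well firing rate over active electrodes, recorded days 5, 7, 9, 12, summarised as trapezoidal AUC.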

[6] = CCTE_Shafer_MEA_dev_per_burst_spike_percent: CCTE's Neural Network Formation Assay for Percent of Spikes in a Burst, Shafer Lab (AID 2284032);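 for AC50: fitted as a decrease in burst spike percentage below DMSO baseline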
In short: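 Rat primary cortical neurons on 16-electrode MEA wells, dosed from plating day 0 for 12 days with renewal on DIV 5 and 9; spikes-in-bursts percentage averaged over bursting electrodes, collapsed as AUC across days 5, 7, 9, 12; loss direction versus DMSO.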

[7] = CCTE_Shafer_MEA_dev_active_electrodes_number: CCTE's Neural Network Formation Assay for Number of Active Electrodes, Shafer Lab (AID 2284040; active = hit-call score of the fitted dose curve at least 0.9, where 1 is the maximum;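 for AC50: potency for loss of active electrodes versus DMSO so lower counts are hits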)
In short: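 Primary rat cortical neurons on 16-electrode MEA wells, exposed from day 0 through day 12 with compound renewed at DIV 5 and 9 feeds. Active electrodes (mean firing ≥5 spikes/min) counted at DIV 5, 7, 9, 12; trapezoidal AUC across days, loss-of-signal versus DMSO.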

[8] = CCTE_Shafer_MEA_dev_burst_rate: CCTE's Neural Network Formation Assay for Burst Rate, Shafer Lab (AID 2284042);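 for AC50: potency for loss of burst rate below DMSO control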
In short: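 Developmental network assay measuring how 12-day exposure of rat cortical neuron cultures alters bursting on extracellular MEA recordings. Values are AUC of well-mean burst rate across four recording days, relative to DMSO vehicle.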

[9] = CCTE_Shafer_MEA_dev_bursting_electrodes_number: CCTE's Neural Network Formation Assay for Number of Bursting Electrodes, Shafer Lab (AID 2284043; active = hit-call score of the fitted dose curve at least 0.9, where 1 is the maximum;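 for AC50: potency is for loss of bursting electrodes relative to DMSO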)
In short: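 Primary rat cortical neurons were cultured on PEI-coated 48-well MEA plates (16 electrodes/well) and exposed from plating through day 12, with compound renewed at feeds on DIV 5 and 9. Electrodes bursting ≥1 per 2 min were counted on DIV 5, 7, 9, 12; trapezoidal AUC taken.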

[10] = CCTE_Shafer_MEA_dev_per_burst_interspike_interval: CCTE's Neural Network Formation Assay for Burst Interspike Interval, Shafer Lab (AID 2284044);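 note: mean spike spacing inside bursts as AUC over recordings on days 5 7 9 12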;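 for AC50: potency for a decrease of within-burst interspike interval below DMSO level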
In short: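 Neurons from rat cortex plated onto PEI-coated MEA wells with laminin […] at 1.5 x 10^5 cells/well, then treated from day 0. Media and compound fully replaced on DIV 5 and 9. Extracellular spontaneous firing recorded four times; interspike interval per burst summarised as AUC.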

Structure (SMILES): CCc1ccc(C(=O)NN(C(=O)c2cc(C)cc(C)c2)C(C)(C)C)cc1
- outcome [1]: inactive
- outcome [2]: inactive
- outcome [3]: inactive
- outcome [4]: inactive

Structure (SMILES): Cc1[nH]c(=O)n(C(C)(C)C)c(=O)c1Cl
- outcome [1]: inactive
- outcome [2]: inactive
- outcome [3]: inactive
- AC50 [4]: 66.1 µM (active)

Structure (SMILES): OCCOc1ccccc1
- outcome [1]: inactive
- AC50 [2]: 43.5 µM (active)
- outcome [3]: inactive
- AC50 [4]: 23.8 µM (active)

Structure (SMILES): CC[C@H](C)[C@H]1O[C@]2(C=C[C@@H]1C)C[C@@H]1C[C@@H](C/C=C(\C)[C@@H](O[C@H]3C[C@H](OC)[C@@H](O[C@H]4C[C@H](OC)[C@@H](O)[C@H](C)O4)[C@H](C)O3)[C@@H](C)/C=C/C=C3\CO[C@@H]4[C@H](O)C(C)=C[C@@H](C(=O)O1)[C@]34O)O2 (tested in a mixture with another compound)
- AC50 [5]: 0.611 nM (active) and 1.02 nM (active)
- AC50 [6]: 9.62 nM (active) and 1.82 nM (active)
- AC50 [7]: 3.93 nM (active) and 1.65 nM (active)
- AC50 [8]: 1.57 nM (active) and 0.778 nM (active)
- AC50 [9]: 3.82 nM (active) and 1.05 nM (active)
- AC50 [10]: 1.37 nM (active) and 2.71 nM (active)

Structure (SMILES): CC1(c2ccc(Oc3ccccc3)cc2)OC(=O)N(Nc2ccccc2)C1=O (stereo not given)
- AC50 [5]: 8.59 µM (active)
- AC50 [6]: 4.72 µM (active)
- AC50 [7]: 4.84 µM (active)
- AC50 [8]: 7.84 µM (active)
- AC50 [9]: 4.99 µM (active)
- AC50 [10]: 7.68 µM (active)

Structure (SMILES): CCC(C)Nc1c([N+](=O)[O-])cc(C(C)(C)C)cc1[N+](=O)[O-] (stereo not given)
- outcome [1]: inactive
- AC50 [2]: 12.4 µM (active)
- outcome [3]: inactive
- AC50 [4]: 8.77 µM (active)

Structure (SMILES): CCCN(CCC)c1c([N+](=O)[O-])cc(C(F)(F)F)cc1[N+](=O)[O-]
- outcome [2]: inactive
- outcome [4]: inactive

Structure (SMILES): COP(=O)(OC)OC=C(Cl)Cl
- AC50 [5]: 9.72 µM (active)
- outcome [5]: inactive
- AC50 [6]: 4.26 µM (active)
- outcome [6]: inactive
- outcome [1]: inactive
- outcome [2]: inactive
- AC50 [7]: 5.4 µM (active)
- outcome [7]: inactive
- outcome [4]: inactive
- AC50 [8]: 1.16 µM (active)
- outcome [8]: inactive
- AC50 [9]: 0.659 µM (active)
- outcome [9]: inactive
- AC50 [10]: 10.1 µM (active)
- outcome [10]: inactive

Structure (SMILES): CC(C)N(C(=O)COc1nnc(C(F)(F)F)s1)c1ccc(F)cc1
- outcome [5]: inactive
- outcome [6]: inactive
- outcome [3]: inactive
- outcome [7]: inactive
- outcome [4]: inactive
- outcome [8]: inactive
- AC50 [9]: 24.5 µM (active)
- outcome [9]: inactive
- outcome [10]: inactive

Structure (SMILES): CNC(=O)Oc1ccccc1OC(C)C
- outcome [2]: inactive
- outcome [4]: inactive

Structure (SMILES): O=C(O)COc1ccc(Cl)cc1Cl
- outcome [5]: inactive
- outcome [6]: inactive
- outcome [3]: inactive
- AC50 [7]: 50 µM (active)
- outcome [8]: inactive
- AC50 [9]: 30.9 µM (active)
- outcome [10]: inactive

Structure (SMILES): O=S1OCC2C(CO1)C1(Cl)C(Cl)=C(Cl)C2(Cl)C1(Cl)Cl (stereo not given)
- outcome [5]: inactive
- AC50 [6]: 8.83 µM (active)
- outcome [1]: inactive
- AC50 [2]: 12 µM (active)
- outcome [3]: inactive
- AC50 [7]: 8.87 µM (active)
- outcome [4]: inactive
- AC50 [8]: 8.87 µM (active)
- AC50 [9]: 8.62 µM (active)
- outcome [10]: inactive

Structure (SMILES): C[C@H]1[C@H](c2ccc(Cl)cc2)SC(=O)N1C(=O)NC1CCCCC1
- outcome [1]: inactive
- outcome [2]: inactive
- outcome [3]: inactive
- outcome [4]: inactive

Structure (SMILES): Oc1cc(Cl)ccc1Oc1ccc(Cl)cc1Cl
- AC50 [5]: 10 µM (active)
- AC50 [6]: 10.2 µM (active)
- outcome [3]: inactive
- AC50 [7]: 9.79 µM (active)
- AC50 [8]: 8.47 µM (active)
- AC50 [9]: 9.29 µM (active)
- AC50 [10]: 16 µM (active)

Structure (SMILES): CC1(C)C(C=C(Cl)Cl)C1C(=O)OC(C#N)c1ccc(F)c(Oc2ccccc2)c1 (stereo not given)
- AC50 [5]: 1.15 µM (active) and 9.57 µM (active)
- outcome [5]: inactive
- AC50 [6]: 2.63 µM (active) and 27.9 µM (active) and 19.5 µM (active)
- AC50 [7]: 10 µM (active) and 26.4 µM (active) and 10.4 µM (active)
- AC50 [8]: 1.07 µM (active) and 259 nM (active)
- outcome [8]: inactive
- AC50 [9]: 2.28 µM (active) and 25.9 µM (active) and 9.56 µM (active)
- AC50 [10]: 10 µM (active)
- outcome [10]: inactive

Structure (SMILES): CCC(C)(C)C(=O)OC1=C(c2ccc(Cl)cc2Cl)C(=O)OC12CCCCC2
- outcome [5]: inactive
- outcome [6]: inactive
- outcome [7]: inactive
- outcome [8]: inactive
- outcome [9]: inactive
- outcome [10]: inactive

Structure (SMILES): CNC(=O)Oc1cccc(N=CN(C)C)c1
- outcome [1]: inactive
- outcome [2]: inactive
- outcome [3]: inactive
- outcome [4]: inactive

Structure (SMILES): CCOCN(C(=O)CCl)c1c(C)cccc1CC
- outcome [1]: inactive
- outcome [4]: inactive

Structure (SMILES): CCOC1Oc2ccc(OS(C)(=O)=O)cc2C1(C)C (stereo not given)
- AC50 [1]: 100 µM (active)
- outcome [2]: inactive
- AC50 [3]: 100 µM (active)
- outcome [4]: inactive

Structure (SMILES): CNC(=O)/C=C(\C)OP(=O)(OC)OC
- outcome [1]: inactive
- outcome [2]: inactive
- outcome [4]: inactive

Structure (SMILES): CC(C)(C)C(O)/C(=C\c1ccc(Cl)cc1Cl)n1cncn1 (stereo not given)
- AC50 [1]: 148 µM (active)
- AC50 [3]: 144 µM (active)
- outcome [4]: inactive

Structure (SMILES): ClC1C(Cl)C(Cl)C(Cl)C(Cl)C1Cl (stereo not given)
- outcome [5]: inactive
- outcome [6]: inactive
- outcome [7]: inactive
- outcome [8]: inactive
- outcome [9]: inactive
- outcome [10]: inactive

Structure (SMILES): COP(=S)(OC)Oc1ccc([N+](=O)[O-])cc1
- outcome [5]: inactive
- outcome [6]: inactive
- AC50 [7]: 20.2 µM (active)
- outcome [8]: inactive
- AC50 [9]: 15 µM (active)
- outcome [10]: inactive

Structure (SMILES): CNC(=O)CSP(=S)(OC)OC
- AC50 [5]: 79.3 µM (active)
- outcome [5]: inactive
- AC50 [6]: 63.8 µM (active) and 27.9 µM (active)
- AC50 [7]: 77.4 µM (active) and 18.9 µM (active)
- AC50 [8]: 78.2 µM (active)
- outcome [8]: inactive
- AC50 [9]: 66.4 µM (active) and 21.9 µM (active)
- outcome [10]: inactive

Structure (SMILES): O=C(O)C(F)(F)C(F)(F)C(F)(F)C(F)(F)C(F)(F)C(F)(F)C(F)(F)F
- outcome [5]: inactive
- outcome [6]: inactive
- outcome [1]: inactive
- outcome [3]: inactive
- AC50 [7]: 14.1 µM (active)
- outcome [7]: inactive
- outcome [8]: inactive
- outcome [9]: inactive
- outcome [10]: inactive

Structure (SMILES): O=S(=O)(O)C(F)(F)C(F)(F)C(F)(F)C(F)(F)C(F)(F)C(F)(F)C(F)(F)C(F)(F)F
- outcome [5]: inactive
- AC50 [6]: 77.9 µM (active)
- outcome [6]: inactive
- AC50 [3]: 100 µM (active)
- AC50 [7]: 50 µM (active)
- outcome [7]: inactive
- AC50 [8]: 3.81 µM (active)
- outcome [8]: inactive
- AC50 [9]: 43.1 µM (active)
- outcome [9]: inactive
- outcome [10]: inactive

Structure (SMILES): Clc1ccccc1-c1nnc(-c2ccccc2Cl)nn1
- outcome [1]: inactive
- outcome [2]: inactive
- outcome [3]: inactive
- outcome [4]: inactive

Structure (SMILES): O=[N+]([O-])/N=C1\NCCN1Cc1ccc(Cl)nc1
- outcome [5]: inactive
- outcome [6]: inactive
- outcome [7]: inactive
- outcome [8]: inactive
- outcome [9]: inactive
- outcome [10]: inactive
